Measured values: PubChem BioAssay AID1347414 (National Center for Advancing Translational Sciences (NCATS), 2020)
Results filed as inconclusive are left out. Values without a mark were called inactive. Active and inactive are the calls of the source. The call rests on the fitted dose curve; in most records, active means well fitted inhibition curve with a large enough effect; inconclusive means small, poorly fitted or top-dose-only effect; inactive means no such curve, though single readings can be large or run the other way. Numbered stars: 1 amine (or outer) side, 2 acyl side, 3 side chain; on linkers, the order of the positions; unused ones are H or OH. Bridge positions count the residues as written; N and C are the ends. Square brackets hold non-standard residues; d marks the D form. Peptide text beside a SMILES is read from it. I, II: the chains in the order shown. Actinocin(9to1) = Cc1c2oc3c(C)ccc(C(=O)[*:1])c3nc-2c(C(=O)[*:2])c(N)c1=O; NMeV = CN[C@H](C(=O)O)C(C)C; Sar = CNCC(=O)O

experiment: qHTS to identify inhibitors of the type 1 interferon - major histocompatibility complex class I in skeletal muscle: Secondary screen by immunofluorescence; conditions: C25cl48 myoblasts, IFN-b induced HLA-ABC immunofluorescence, 24 h, Viability; series mostly up to 49.8 µM; activity change, negative = inhibition: at the top concentration; further: nearly all actives have a fitted effect of over 70% in size;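 on activity change, negative = inhibition: digitonin at 100 µM served as the cytotoxic control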
In short: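 Immortalized human myoblasts C25cl48 were stimulated with 4.0 ng/ml IFN-beta and exposed to an 11-point 1:3 compound titration, top 50 uM, for 24 h at 37 C. They were then fixed and immunostained for HLA-ABC, and quantified by laser scanning cytometry.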
On the % scale 0 is the no-effect control and ±100 the full control effect; potency means the concentration at half of the fitted maximal effect.

| Structure (SMILES) | activity change, negative = inhibition | Potency |
| --- | --- | --- |
| Fc1ccc(CNc2ncnc3ccc(F)cc23)cc1 | 8.45% |  |
| CO[C@H]1C(=O)[C@]2(C)[C@@H](OC)C[C@H]3OC[C@@]3(OC(C)=O)[C@H]2[C@H](OC(=O)c2ccccc2)[C@]2(O)C[C@H](OC(=O)[C@H](O)[C@@H](NC(=O)OC(C)(C)C)c3ccccc3)C(C)=C1C2(C)C | 0.182% |  |
| C#Cc1cccc(Nc2ncnc3cc(OC)c(OCCCCCCC(=O)NO)cc23)c1 | -3.83% |  |
| Cc1c2oc3c(C)ccc(C(=O)N[C@@H]4C(=O)N[C@H](C(C)C)C(=O)N5CCC[C@H]5C(=O)N(C)CC(=O)N(C)[C@@H](C(C)C)C(=O)O[C@@H]4C)c3nc-2c(C(=O)N[C@@H]2C(=O)N[C@H](C(C)C)C(=O)N3CCC[C@H]3C(=O)N(C)CC(=O)N(C)[C@@H](C(C)C)C(=O)O[C@@H]2C)c(N)c1=O (I: T[dV]P[Sar][NMeV] / II: T[dV]P[Sar][NMeV]; ester I:1-I:C, II:1-II:C; linker I:N-II:N via Actinocin(9to1)) | -2.59% |  |
| CC(C)c1c(-c2ccccc2)nc2c(C#N)c[nH]n2c1=O | 7.47% |  |
| Cc1oncc1C(=O)Nc1ccc(C(F)(F)F)cc1 | -2.37% |  |
| Cc1ccc(C(=O)Nc2ccc(CN3CCN(C)CC3)c(C(F)(F)F)c2)cc1C#Cc1cnc2[nH]ncc2c1 |  | 12.9 µM (active) |
| CCCCC(=O)O[C@]1(C(=O)CO)[C@@H](C)C[C@H]2[C@@H]3CCC4=CC(=O)C=C[C@]4(C)[C@@]3(F)[C@@H](O)C[C@@]21C | -2.37% |  |
| CC(/C=C/C(=O)NO)=C\[C@@H](C)C(=O)c1ccc(N(C)C)cc1 | -16.9% |  |
